# Results: PMC7862700, “An all-to-all approach to the identification of sequence-specific readers for epigenetic DNA modifications on cytosine”
# How the values were obtained:
# Assay in all cases: DAPPL (digital affinity profiling via proximity ligation, sequencing); 10 mM Tris-HCl pH 7.5, 50 mM NaCl, 1 mM DTT, 4% glycerol, room temperature, 30 min; GST-TFs on glutathione beads, 16-mer random dsDNA library, 0.1% formaldehyde crosslink after washing; high values mean tight binding
# FEV = target: T1, FEV (Homo sapiens, UniProt Q99581 1-238); conditions: protein: recombinant; tags: N-terminal GST; dsDNA, one strand shown
# T1 sequence: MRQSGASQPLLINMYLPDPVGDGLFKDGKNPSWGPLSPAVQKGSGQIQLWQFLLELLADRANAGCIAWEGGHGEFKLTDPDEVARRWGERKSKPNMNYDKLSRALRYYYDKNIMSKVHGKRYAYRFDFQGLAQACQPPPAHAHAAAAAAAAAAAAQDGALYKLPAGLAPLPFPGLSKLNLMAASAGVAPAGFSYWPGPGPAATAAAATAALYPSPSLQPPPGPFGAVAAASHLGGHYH
# How it was run: (§1)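 Binding signal is each hexamer's read frequency for a factor divided by its frequency in the tag-only sample. The factors were GST-fused human transcription factors from yeast, captured on glutathione beads, DNA-barcoded and pooled with that sample. Pools were incubated with 200 nmole of a random double-stranded 16-mer DNA library in Tris/NaCl/DTT/glycerol buffer at room temperature for 30 min, then washed, crosslinked with 0.1% formaldehyde, proximity-ligated with BsaI/T4 ligase (1 h, 37 °C), PCR-amplified and sequenced on an Illumina NextSeq500.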
# ETV5 = ETV5 (Homo sapiens, UniProt P41161 1-510); conditions: protein: recombinant; tags: N-terminal GST; dsDNA, one strand shown
# Chain of ETV5 (P41161 whole entry): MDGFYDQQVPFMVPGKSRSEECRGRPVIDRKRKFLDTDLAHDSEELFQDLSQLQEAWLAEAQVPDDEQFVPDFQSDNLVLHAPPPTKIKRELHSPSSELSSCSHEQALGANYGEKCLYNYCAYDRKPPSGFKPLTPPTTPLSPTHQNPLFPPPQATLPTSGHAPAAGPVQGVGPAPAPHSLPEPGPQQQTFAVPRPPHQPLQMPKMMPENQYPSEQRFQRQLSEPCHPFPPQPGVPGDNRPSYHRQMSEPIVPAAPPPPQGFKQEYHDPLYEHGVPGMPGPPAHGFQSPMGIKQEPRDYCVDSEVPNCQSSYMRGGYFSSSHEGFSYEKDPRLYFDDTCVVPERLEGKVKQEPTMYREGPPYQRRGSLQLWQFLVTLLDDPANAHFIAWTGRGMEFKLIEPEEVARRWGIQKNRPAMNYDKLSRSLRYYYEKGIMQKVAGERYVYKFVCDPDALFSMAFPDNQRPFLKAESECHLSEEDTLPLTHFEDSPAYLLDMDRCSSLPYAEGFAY
# How it was run: as §1
# HSF1 = HSF1 (Homo sapiens, UniProt Q00613 1-529); conditions: protein: recombinant; tags: N-terminal GST; chain copies: 3; dsDNA, one strand shown
# Chain of HSF1 (Q00613 whole entry): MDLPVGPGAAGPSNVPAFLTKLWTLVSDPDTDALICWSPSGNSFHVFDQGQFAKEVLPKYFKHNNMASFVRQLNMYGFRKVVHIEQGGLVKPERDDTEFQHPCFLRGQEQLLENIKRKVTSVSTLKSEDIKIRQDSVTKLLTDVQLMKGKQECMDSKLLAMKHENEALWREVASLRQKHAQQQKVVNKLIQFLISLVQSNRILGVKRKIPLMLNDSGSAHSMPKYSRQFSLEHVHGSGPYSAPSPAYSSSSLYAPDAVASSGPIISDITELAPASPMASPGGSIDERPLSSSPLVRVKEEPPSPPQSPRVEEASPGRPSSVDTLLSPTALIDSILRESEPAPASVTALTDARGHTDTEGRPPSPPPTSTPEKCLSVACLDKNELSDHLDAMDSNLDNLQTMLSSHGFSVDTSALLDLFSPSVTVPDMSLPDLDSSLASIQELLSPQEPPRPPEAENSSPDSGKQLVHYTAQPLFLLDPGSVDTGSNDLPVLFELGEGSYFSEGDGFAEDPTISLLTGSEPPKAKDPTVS
# How it was run: as §1
# ELF4 = ELF4 (Homo sapiens, UniProt Q99607 1-663); conditions: protein: recombinant; tags: N-terminal GST; dsDNA, one strand shown
# Chain of ELF4 (Q99607 whole entry): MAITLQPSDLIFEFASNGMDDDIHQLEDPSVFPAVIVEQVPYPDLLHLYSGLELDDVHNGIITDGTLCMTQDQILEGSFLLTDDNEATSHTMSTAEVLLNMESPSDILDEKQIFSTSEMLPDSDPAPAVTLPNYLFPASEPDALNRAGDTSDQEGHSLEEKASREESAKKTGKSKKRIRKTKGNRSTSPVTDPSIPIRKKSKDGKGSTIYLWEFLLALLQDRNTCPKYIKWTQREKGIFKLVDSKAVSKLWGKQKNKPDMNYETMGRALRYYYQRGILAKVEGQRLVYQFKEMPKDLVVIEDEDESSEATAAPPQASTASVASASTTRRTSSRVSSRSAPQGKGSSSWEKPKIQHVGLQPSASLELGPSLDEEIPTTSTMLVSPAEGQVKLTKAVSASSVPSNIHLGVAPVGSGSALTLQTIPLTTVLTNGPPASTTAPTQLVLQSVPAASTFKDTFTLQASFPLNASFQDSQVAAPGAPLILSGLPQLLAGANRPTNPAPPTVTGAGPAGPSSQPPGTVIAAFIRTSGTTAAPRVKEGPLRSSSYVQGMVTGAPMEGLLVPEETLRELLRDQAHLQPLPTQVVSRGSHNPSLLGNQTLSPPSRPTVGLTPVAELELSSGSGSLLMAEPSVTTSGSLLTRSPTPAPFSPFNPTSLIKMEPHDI
# How it was run: as §1
# ELK4 = target: T2, ELK4 (Homo sapiens, UniProt P28324-2 1-405); conditions: protein: recombinant; tags: N-terminal GST; dsDNA, one strand shown
# T2 sequence: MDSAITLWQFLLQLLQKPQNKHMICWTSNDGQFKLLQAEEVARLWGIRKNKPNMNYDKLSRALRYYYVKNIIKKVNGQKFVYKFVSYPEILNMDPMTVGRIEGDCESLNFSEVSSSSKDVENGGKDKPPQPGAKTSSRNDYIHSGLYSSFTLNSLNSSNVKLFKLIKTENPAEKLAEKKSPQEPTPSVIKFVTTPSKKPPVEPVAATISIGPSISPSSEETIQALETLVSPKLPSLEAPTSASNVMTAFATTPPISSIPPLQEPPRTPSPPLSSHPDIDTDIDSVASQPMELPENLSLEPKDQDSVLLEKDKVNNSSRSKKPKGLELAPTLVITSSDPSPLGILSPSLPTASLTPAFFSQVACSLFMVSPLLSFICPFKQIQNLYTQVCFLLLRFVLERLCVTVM
# How it was run: as §1
# ETV2 = target: T3, ETV2 (Homo sapiens, UniProt O00321 1-342); conditions: protein: recombinant; tags: N-terminal GST; dsDNA, one strand shown
# T3 sequence: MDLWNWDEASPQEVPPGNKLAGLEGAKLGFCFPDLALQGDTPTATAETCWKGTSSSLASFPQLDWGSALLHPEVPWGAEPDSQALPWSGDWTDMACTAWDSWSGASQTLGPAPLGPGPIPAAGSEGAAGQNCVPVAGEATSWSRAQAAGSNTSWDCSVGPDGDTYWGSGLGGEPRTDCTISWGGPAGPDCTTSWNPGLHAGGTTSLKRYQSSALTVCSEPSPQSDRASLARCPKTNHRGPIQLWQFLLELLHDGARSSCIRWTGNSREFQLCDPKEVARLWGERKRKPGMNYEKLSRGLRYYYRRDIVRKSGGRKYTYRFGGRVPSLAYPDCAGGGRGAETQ
# How it was run: as §1
# ELF3 = target: T4, ELF3 (Homo sapiens, UniProt P78545 1-371); conditions: protein: recombinant; tags: N-terminal GST; dsDNA, one strand shown
# T4 sequence: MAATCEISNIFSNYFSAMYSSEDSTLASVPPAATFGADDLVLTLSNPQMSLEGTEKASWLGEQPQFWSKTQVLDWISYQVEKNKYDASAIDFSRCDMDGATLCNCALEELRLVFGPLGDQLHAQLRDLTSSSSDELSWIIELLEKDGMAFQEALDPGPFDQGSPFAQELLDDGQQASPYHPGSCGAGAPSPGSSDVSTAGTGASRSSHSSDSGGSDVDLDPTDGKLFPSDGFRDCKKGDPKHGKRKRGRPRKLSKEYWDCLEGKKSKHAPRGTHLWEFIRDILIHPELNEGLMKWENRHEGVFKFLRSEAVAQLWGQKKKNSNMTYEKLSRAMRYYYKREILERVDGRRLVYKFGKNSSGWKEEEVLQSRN
# How it was run: as §1
# CRX = CRX (Homo sapiens, UniProt O43186 1-299); conditions: protein: recombinant; tags: N-terminal GST; dsDNA, one strand shown
# Chain of CRX (O43186 whole entry): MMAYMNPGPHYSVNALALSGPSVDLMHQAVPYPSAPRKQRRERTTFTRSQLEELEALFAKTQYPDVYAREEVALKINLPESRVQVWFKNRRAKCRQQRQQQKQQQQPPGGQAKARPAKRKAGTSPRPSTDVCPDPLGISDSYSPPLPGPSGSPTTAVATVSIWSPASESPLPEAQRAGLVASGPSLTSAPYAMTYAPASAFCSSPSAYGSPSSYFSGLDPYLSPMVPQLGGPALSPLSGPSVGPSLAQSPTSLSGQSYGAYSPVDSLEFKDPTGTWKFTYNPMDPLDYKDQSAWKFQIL
# How it was run: as §1
# ETV1 = ETV1 (Homo sapiens, UniProt P50549 1-477); conditions: protein: recombinant; tags: N-terminal GST; dsDNA, one strand shown
# Chain of ETV1 (P50549 whole entry): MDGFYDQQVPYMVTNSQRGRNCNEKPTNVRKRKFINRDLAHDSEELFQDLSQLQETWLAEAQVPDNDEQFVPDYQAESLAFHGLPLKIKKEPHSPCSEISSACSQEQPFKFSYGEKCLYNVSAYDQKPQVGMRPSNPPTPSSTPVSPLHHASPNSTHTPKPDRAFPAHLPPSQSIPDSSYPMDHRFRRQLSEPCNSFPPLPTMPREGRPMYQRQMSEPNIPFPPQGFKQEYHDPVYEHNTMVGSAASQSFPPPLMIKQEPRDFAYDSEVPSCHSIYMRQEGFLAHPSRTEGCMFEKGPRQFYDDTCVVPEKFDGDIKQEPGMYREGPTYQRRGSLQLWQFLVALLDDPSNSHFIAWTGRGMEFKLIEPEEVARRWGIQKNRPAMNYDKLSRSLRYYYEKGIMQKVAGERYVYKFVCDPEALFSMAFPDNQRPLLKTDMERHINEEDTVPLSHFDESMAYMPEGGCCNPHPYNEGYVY
# How it was run: as §1
# ERF = target: T5, ERF (Homo sapiens, UniProt P50548 1-548); conditions: protein: recombinant; tags: N-terminal GST; dsDNA, one strand shown
# T5 sequence: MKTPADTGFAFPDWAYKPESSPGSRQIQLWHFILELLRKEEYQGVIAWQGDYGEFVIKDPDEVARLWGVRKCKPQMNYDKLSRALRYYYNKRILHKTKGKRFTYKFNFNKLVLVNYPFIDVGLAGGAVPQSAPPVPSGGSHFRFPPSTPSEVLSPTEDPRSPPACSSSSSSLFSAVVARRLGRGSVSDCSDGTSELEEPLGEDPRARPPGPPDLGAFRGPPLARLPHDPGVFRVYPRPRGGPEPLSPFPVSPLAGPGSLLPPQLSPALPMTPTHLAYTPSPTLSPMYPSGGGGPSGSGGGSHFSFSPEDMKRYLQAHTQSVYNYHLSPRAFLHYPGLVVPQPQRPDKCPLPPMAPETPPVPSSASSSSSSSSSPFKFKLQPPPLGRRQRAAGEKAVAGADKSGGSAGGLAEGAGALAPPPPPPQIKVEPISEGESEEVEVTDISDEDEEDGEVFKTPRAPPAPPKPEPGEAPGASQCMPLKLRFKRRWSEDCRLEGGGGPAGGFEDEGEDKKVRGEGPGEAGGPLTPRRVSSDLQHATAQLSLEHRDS
# How it was run: as §1
# ETV3L = target: T6, ETV3L (Homo sapiens, UniProt Q6ZN32 1-361); conditions: protein: recombinant; tags: N-terminal GST; dsDNA, one strand shown
# T6 sequence: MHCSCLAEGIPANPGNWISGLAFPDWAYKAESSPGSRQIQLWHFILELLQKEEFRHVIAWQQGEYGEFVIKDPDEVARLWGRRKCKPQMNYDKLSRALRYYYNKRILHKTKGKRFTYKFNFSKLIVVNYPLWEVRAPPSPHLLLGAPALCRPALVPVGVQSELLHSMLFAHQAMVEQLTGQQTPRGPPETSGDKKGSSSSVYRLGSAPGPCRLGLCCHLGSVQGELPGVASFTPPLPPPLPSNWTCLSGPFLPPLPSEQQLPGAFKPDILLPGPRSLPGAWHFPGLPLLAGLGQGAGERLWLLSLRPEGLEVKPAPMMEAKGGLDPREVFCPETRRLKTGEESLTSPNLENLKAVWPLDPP
# How it was run: as §1
# ETS2 = target: T7, ETS2 (Homo sapiens, UniProt P15036 1-469); conditions: protein: recombinant; tags: N-terminal GST; dsDNA, one strand shown
# T7 sequence: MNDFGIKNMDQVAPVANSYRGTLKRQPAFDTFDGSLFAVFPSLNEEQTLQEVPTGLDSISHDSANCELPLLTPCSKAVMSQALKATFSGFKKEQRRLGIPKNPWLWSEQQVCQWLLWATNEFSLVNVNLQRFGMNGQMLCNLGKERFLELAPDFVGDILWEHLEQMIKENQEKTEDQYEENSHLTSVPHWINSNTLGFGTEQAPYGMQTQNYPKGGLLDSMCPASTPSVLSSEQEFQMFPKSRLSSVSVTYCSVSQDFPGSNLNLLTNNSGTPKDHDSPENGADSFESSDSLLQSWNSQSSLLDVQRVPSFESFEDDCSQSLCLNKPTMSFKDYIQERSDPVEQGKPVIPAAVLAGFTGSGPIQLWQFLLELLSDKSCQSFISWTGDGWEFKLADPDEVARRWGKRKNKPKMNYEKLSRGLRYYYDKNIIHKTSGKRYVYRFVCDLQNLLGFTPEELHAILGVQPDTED
# How it was run: as §1
# SPDEF = target: T8, SPDEF (Homo sapiens, UniProt O95238 1-335); conditions: protein: recombinant; tags: N-terminal GST; dsDNA, one strand shown
# T8 sequence: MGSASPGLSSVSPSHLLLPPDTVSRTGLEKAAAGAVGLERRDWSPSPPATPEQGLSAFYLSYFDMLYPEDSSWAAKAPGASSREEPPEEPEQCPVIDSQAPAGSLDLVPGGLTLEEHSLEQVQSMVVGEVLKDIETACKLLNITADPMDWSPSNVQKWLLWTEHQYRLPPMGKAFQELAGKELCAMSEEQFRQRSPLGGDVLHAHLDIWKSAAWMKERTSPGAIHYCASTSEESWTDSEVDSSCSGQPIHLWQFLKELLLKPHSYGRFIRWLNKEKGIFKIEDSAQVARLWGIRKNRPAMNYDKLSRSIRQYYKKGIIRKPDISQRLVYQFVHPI
# How it was run: as §1
# ETV7 = target: T9, ETV7 (Homo sapiens, UniProt Q9Y603 1-341); conditions: protein: recombinant; tags: N-terminal GST; dsDNA, one strand shown
# T9 sequence: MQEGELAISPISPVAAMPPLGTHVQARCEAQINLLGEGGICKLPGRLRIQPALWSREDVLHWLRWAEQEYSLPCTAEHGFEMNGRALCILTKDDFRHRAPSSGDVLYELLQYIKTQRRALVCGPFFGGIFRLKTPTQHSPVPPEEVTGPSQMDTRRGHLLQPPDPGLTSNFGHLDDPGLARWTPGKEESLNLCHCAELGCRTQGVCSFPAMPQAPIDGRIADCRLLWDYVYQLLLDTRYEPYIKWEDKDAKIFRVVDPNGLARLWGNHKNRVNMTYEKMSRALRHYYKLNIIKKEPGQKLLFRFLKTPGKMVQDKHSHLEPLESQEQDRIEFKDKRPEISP
# How it was run: as §1
# ETV3 = target: T10, ETV3 (Homo sapiens, UniProt P41162-2 1-143); conditions: protein: recombinant; tags: N-terminal GST; dsDNA, one strand shown
# T10 sequence: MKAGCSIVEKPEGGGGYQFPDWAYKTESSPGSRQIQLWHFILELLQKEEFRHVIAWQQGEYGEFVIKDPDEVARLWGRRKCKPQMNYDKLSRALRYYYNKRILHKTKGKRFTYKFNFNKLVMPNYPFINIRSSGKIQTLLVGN
# How it was run: as §1
# ETV6 = ETV6 (Homo sapiens, UniProt P41212 1-452); conditions: protein: recombinant; tags: N-terminal GST; dsDNA, one strand shown
# Chain of ETV6 (P41212 whole entry): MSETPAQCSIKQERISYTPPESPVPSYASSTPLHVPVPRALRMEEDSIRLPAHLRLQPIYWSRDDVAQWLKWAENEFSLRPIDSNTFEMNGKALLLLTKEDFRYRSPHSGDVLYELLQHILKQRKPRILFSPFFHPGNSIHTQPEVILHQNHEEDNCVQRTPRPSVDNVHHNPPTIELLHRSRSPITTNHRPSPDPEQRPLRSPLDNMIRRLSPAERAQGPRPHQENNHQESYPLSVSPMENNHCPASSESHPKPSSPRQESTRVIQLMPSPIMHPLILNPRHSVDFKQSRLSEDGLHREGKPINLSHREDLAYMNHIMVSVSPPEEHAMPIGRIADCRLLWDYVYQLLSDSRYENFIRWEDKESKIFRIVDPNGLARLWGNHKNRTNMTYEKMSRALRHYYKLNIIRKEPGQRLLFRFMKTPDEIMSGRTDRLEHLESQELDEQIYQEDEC
# How it was run: as §1
sequence,measurement,setting,value
TAACAG,binding signal,FEV,"1.05 fold enrichment (6-mer frequency, TF over GST control)"
same,binding signal,ETV5,"1.04 fold enrichment (6-mer frequency, TF over GST control)"
same,binding signal,HSF1,"1.02 fold enrichment (6-mer frequency, TF over GST control)"
same,binding signal,ELF4,"1.09 fold enrichment (6-mer frequency, TF over GST control)"
same,binding signal,ELK4,"1.12 fold enrichment (6-mer frequency, TF over GST control)"
same,binding signal,ETV2,"1.02 fold enrichment (6-mer frequency, TF over GST control)"
same,binding signal,ELF3,"1.09 fold enrichment (6-mer frequency, TF over GST control)"
same,binding signal,CRX,"1.3 fold enrichment (6-mer frequency, TF over GST control)"
same,binding signal,ETV1,"1.09 fold enrichment (6-mer frequency, TF over GST control)"
same,binding signal,ERF,"1.05 fold enrichment (6-mer frequency, TF over GST control)"
same,binding signal,ETV3L,"1.05 fold enrichment (6-mer frequency, TF over GST control)"
same,binding signal,ETS2,"1.03 fold enrichment (6-mer frequency, TF over GST control)"
same,binding signal,SPDEF,"1.11 fold enrichment (6-mer frequency, TF over GST control)"
same,binding signal,ETV7,"1.09 fold enrichment (6-mer frequency, TF over GST control)"
same,binding signal,ETV3,"1.02 fold enrichment (6-mer frequency, TF over GST control)"
same,binding signal,ETV6,"1 fold enrichment (6-mer frequency, TF over GST control)"
